Pf Dd2 growth: inhibitors of Plasmodium falciparum Dd2 growth | AID 1347417 | 120,000 tested, 4.3% active | P. falciparum Dd2 growth, SYBR Green, 72 h | Potency, µM (doses to about 28.9 µM), for the others: at the top dose activity, negative = inhibition, usual class: inhibitors; active = well fitted inhibition curve with a large enough effect;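 note: plate controls were DMSO vehicle for no effect and reference drug for full effect; nearly all actives have a fitted effect of over 65% in size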
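Infected erythrocytes (Dd2, 0.3% parasitemia, 2.5% hematocrit final) are added to compound in RPMI-1640/Albumax II medium, grown 72 h at 37C in low oxygen, then lysed with saponin/Triton-X containing SYBR Green and read by fluorescence.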
* marks the source's active call; other numbers are inactive results; i = inactive; [ ] = another dose, or the depositor's remark. This excerpt belongs to a sample that is enriched for hits. Potency is the fitted concentration of half-maximal effect.

SMILES	Pf Dd2 growth
Cc1ccc(C(=O)CC2(O)C(=O)N(Cc3ccccc3)c3ccc(Br)cc32)cc1 (stereo not drawn)	10µM*
COc1ccccc1C1C=C(c2ccc(F)cc2)Nc2nc(-c3ccc(Cl)cc3)nn21 (stereo not drawn)	11µM*
CCC(=O)N1Cc2ccccc2CC2(CCCN2Cc2cccnc2)C1 (stereo not drawn)	17%
CCN(CC1CCN(C2CCN(C)CC2)CC1)C(=O)c1ccc(-c2ccccc2)cc1	13µM*
CCC1(O)CCC12CCN(C(=O)Cc1cccnc1)CC2 (stereo not drawn)	-10%
O=C(Cn1ccn2nc(-c3ccccc3)c(CO)c2c1=O)Nc1cccc(C(F)(F)F)c1	-8%
Cc1cccc([C@H]2C[C@@H](O)[C@@H](O)[C@@H]2NC(=O)C2CCOCC2)c1	24%[44.1 µM]
CC(=O)N[C@H]1C[C@@H](Cc2cc(CN(C)c3ccccc3)on2)C1(C)C	i
CCn1ccc(C(=O)N2C[C@@H](COC)[C@H](c3nc(C4CC4)no3)C2)n1	i
CC1(C)[C@H](Cc2cc(CO)on2)C[C@@H]1NC(=O)C1CCC1	1%[44.1 µM]
CCOC(=O)c1ccc(N2C(=O)c3n[nH]c(-c4cccs4)c3C2c2ccc(C(C)C)cc2)cc1 (stereo not drawn)	-2%
CCOc1ccc(NC(=O)Cn2cc(C(=O)c3ccc(F)cc3)c(=O)c3cc4c(cc32)OCCO4)cc1	9%
c1cnc2c(c1)nc1n2[C@@H](CNC2CCCCC2)COC1	14µM*
COc1cccc(CN2CCOc3ccc(C(=O)NCc4ccc(C)cc4)cc3C2)c1	i
COc1ccccc1-c1ccnc(-c2nnc(C)n2Cc2ccccc2)c1	-8%[44.1 µM]
CCNC(=O)N1CCc2nc(N3CCN(C)CC3)sc2C1	16%
COc1ccc(C(=O)N2CCC3(CC2)OCC(C(=O)NCC(C)C)N3C(=O)c2ccc(C)cc2)cc1 (stereo not drawn)	i
COc1ccc(CC(=O)NCc2ccc3c(c2)CCN3C(=O)c2ccc(Cl)cc2)cc1OC	i
CC(C)(C)CC(=O)Nc1ccc([C@@H](O)[C@H]2COCC(=O)N2CCCc2ccccc2)cc1	i
COc1ccc(C2(C(=O)N3CCCC(c4nc(-c5ccccc5)no4)CCNC(=O)CC3)CC2)cc1 (stereo not drawn)	7.9µM*
Cc1ccc(NC(=O)N2CCc3c(C(=O)NCc4ccncc4)cccc32)cc1	-9%
COC(=O)CC1Oc2ccccc2-n2cc(-c3ccc(Cl)cc3)nc21 (stereo not drawn)	3.5µM*
O=C(Nc1ccc(C2(C(=O)NCc3ccc(F)cc3)CCCCC2)cc1)C1CC1	4%
COc1ccc(OCC2CCCN(C(=O)c3cn(C4CCCCC4)nn3)C2)cc1 (stereo not drawn)	-16%
O=C(Cc1ccsc1)N1CCCC(Cc2nc(C3CCOCC3)no2)C1 (stereo not drawn)	-23%
SMILES	Pf Dd2 growth
Cc1ccc(NC(=O)N2CCC(Cc3nncn3Cc3ccccc3)C2)cc1C (stereo not drawn)	-6%
Cc1cccc(Cl)c1NC(=O)CN1C(=O)NC(c2ccc(Cl)cc2)C2=C1COC2=O (stereo not drawn)	-16%
COc1ccc(OC)c(C2Nc3c(C)cc(C)cc3-c3cc(C)nn32)c1 (stereo not drawn)	0.25µM*
CCC(=O)N1CCC(Cc2ncc(C)n2C(C)C)C1 (stereo not drawn)	-10%
COc1ccc(-c2cc(C[C@H]3CNCC[C@H]3CC(=O)NC(C)C)no2)cc1	i
Cc1ccccc1NC(=O)Cn1c(=O)n(Cc2ccccc2)c(=O)c2c(C)c(C)sc21	18%
COc1ccccc1NC(=O)Nc1cccc(-c2nnc3n2CCCC3)c1	i
Clc1ccccc1Nc1cnc2ccc(N3CCOCC3)nn12	-14%[44.1 µM]
O=C(CCC1CCCC1)NC1CCN(C(=O)N2CC3CC(C2)[C@H]2CCCC(=O)N2C3)CC1 (stereo partly drawn)	i
Cc1ccc(C)c(NC(=O)N2CC=C(c3c[nH]c4ccccc34)CC2)c1	4µM*
CC(C)n1cc(CN2CCC(Oc3ccc(C(=O)NC4CCCC4)cc3Cl)CC2)cn1	-10%
COc1cccc(N2C(=O)CSC23C(=O)N(Cc2ccccc2F)c2ccccc23)c1 (stereo not drawn)	-19%
COCCN1C(=O)CC[C@]2(C(=O)NCc3cccc(Cl)c3)CCCC[C@@H]12	-3%
O=C(NC1CCCCC1)c1ccc2c(c1)N(Cc1ccc(F)cc1)C(=O)c1ccccc1S2(=O)=O	-9%
CCOC(=O)c1c(C)oc2nc(C)nc(NCC3CCN(Cc4cccc(Cl)c4)CC3)c12	-18%
CC1CCN(C(=O)c2cnn(-c3ccc(Cl)cc3)c2C2CCN(C(=O)OC(C)(C)C)CC2)CC1	1%
CCOCCN1C(=O)COC[C@@H]1[C@H](O)c1ccc(NC(=O)COc2ccccc2)cc1	-25%[44.1 µM]
COc1ccc(-c2ccnc(N[C@H]3CO[C@H]4[C@@H]3OC[C@H]4OC(=O)Nc3ccc(C(C)(C)C)cc3)n2)cc1	i
O=C(NCc1ccccc1)[C@@H]1Cc2nc[nH]c2CN1Cc1ccc(Cl)cc1	-9%[44.1 µM]
COCC(=O)N1CCC2(C1)C(=O)N(CCc1ccccc1)c1ccccc12 (stereo not drawn)	-25%
COc1ccc(C2C=C(c3ccccc3)Nc3nc(NS(=O)(=O)c4ccc(Cl)cc4)nn32)cc1 (stereo not drawn)	4%
COc1ccc(C(=O)N2CCC3(CC2)CC(Cc2nc(-c4ccccc4)no2)CCO3)cc1 (stereo not drawn)	i
COc1ccc2[nH]cc(CCNC(=O)Nc3cccc(F)c3)c2c1	4%
Cc1cc2nc(CO[C@H]3CN(C)C[C@H]3F)[nH]c2cc1C	i
O=C1CCN(S(=O)(=O)c2ccccc2)CCCC(C(=O)NCCN2CCCC2)CCN1 (stereo not drawn)	22%
SMILES	Pf Dd2 growth
CC(C)NC(=O)N1CCCC1c1noc(CCC(=O)NC2CC2)n1 (stereo not drawn)	-6%
CN1CCN(C(=O)c2cnc(-c3ccccn3)nc2)[C@H]2CS(=O)(=O)C[C@H]21	7%
COc1ccc(-c2nc3cc(C)ccc3cc2CN2CCCC(O)C2)cc1OC (stereo not drawn)	-19%
CCCCN(C)CCCNC(=O)Cn1ncc2c3ccccc3n(Cc3cccc(Cl)c3)c2c1=O	5.6µM*
Cc1ccc(CN2CCC3(CC2)CN[S+](=O)([O-])c2ccccc2N3)cc1	5µM*
COc1cccc(CN2Cc3nc(OCc4ccc(F)cc4)ccc3OCC2=O)c1	i
COc1cc(OC)cc(C(=O)N2CCC3(CC2)N=C(c2ccccc2)NO3)c1	15%
CCOc1ccc(C2Cn3nnc(-c4nc(-c5ccccc5C)no4)c3CO2)cc1 (stereo not drawn)	i
Cc1cccc(-n2nc(C)c(CCC(=O)N(C)C(C)C)c2Oc2ccc(F)cc2F)c1	-6%
Cc1cccc(Cn2c(SCc3ccc(C(=O)NCc4ccccc4F)cc3)nc3cccnc32)c1	-27%
O=C(NC1CC1)c1ccccc1OC1CN(Cc2ccc(F)cc2F)C1	-20%
FC(F)(F)C1CN(c2ccc3cc(Cl)ccc3n2)CCO1 (stereo not drawn)	-21%
CC(C)CCN1C(=O)CC[C@]2(C(=O)N3CCN(c4ccc(F)cc4)CC3)CCCC[C@@H]12	10µM*
O=C(N[C@@H]1CN(Cc2ccc(F)cc2F)C[C@H]1CO)c1ccccc1	10µM*
COc1ccccc1NC(=O)Cn1c(-c2ccccc2)nc(C)cc1=O	-63%
COc1ccc(CN2C[C@@H](CO)[C@H](C3CCN(C(C)=O)CC3)C2)cc1OC	41%
COc1ccc(N2CCN(C(=O)CSc3nc(-c4ccc(C(C)C)cc4)no3)CC2)cc1	0.28µM*
O=C(O)C[C@@H]1CCN(C(=O)C2CCC2)C[C@@H]1CCN1CCC(n2c(=O)[nH]c3ccccc32)CC1	12%

Source: PubChem BioAssay
